Out of some 390,000 compounds screened, about 17,000 (4.4%) were called active. Not shown: some 8% with an inconclusive outcome. Calls follow the shape of the dose curve; as a rule, active = well fitted inhibition curve with a large enough effect; inconclusive = small, poorly fitted or top-dose-only effect; inactive = no such curve, though single readings can be large or run the other way. The full list was thinned out, with actives kept by preference.
% is scaled to controls: 0 for no effect and ±100 for the full control effect; potency is read from the fitted curve at half-maximal effect.

In this experiment the target is Lysine-specific demethylase 4A (Homo sapiens) (UniProt O75164). The experiment can be described thus: qHTS Assay for Inhibitors of JMJD2A-Tudor Domain. Also: nearly all actives have a fitted effect of over 50% in size. Particulars: AlphaScreen JMJD2A-Tudor / H3K4me3 peptide binding; series mostly up to 114 µM; activity change, negative = inhibition: at the top concentration. In general terms: In qHTS, concentration-response curves come from the screen itself.
Chain of Lysine-specific demethylase 4A (Homo sapiens) (O75164 whole entry, looked up, the tested form may be a part): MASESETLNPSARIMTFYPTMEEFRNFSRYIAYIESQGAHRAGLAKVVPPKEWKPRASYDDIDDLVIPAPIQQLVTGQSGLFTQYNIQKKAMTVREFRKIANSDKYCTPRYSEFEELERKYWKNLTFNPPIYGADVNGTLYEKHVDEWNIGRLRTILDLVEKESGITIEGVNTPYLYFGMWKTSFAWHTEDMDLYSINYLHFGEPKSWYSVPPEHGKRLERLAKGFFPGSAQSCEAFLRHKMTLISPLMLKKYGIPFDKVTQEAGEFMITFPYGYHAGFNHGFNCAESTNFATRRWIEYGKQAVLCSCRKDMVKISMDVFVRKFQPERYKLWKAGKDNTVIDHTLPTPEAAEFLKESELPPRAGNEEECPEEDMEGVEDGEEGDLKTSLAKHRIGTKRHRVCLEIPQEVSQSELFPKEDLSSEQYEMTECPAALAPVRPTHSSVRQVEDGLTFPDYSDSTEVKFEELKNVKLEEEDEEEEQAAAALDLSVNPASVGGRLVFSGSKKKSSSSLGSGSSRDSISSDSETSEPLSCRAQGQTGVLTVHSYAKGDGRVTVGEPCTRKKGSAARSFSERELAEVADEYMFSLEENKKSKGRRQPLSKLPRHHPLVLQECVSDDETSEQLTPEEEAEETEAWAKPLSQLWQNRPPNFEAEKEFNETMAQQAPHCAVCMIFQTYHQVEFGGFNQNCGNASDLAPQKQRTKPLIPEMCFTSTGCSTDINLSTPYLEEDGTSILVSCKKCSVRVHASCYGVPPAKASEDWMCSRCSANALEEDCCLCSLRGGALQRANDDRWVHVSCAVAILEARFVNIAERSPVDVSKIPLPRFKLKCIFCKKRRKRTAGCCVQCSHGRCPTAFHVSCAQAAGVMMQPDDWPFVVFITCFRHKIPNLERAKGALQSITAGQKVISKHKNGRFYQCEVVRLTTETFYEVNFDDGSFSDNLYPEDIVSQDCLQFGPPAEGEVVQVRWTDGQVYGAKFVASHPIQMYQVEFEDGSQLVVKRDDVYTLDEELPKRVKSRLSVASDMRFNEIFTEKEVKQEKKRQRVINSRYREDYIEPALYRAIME
As to `CCOC(=O)C1CCCN(C(=O)Cn2ncc3c(=O)oc4ccc(C)cc4c32)C1` (centres undefined), the “activity change, negative = inhibition” value was -15.3% (inactive). On the same count and under the same terms, the figure for `O=C(CN1CCN(c2ccc(F)cc2)CC1)Nc1cccc(C(F)(F)F)c1` is -25.8% (inactive); for `CC(C)Cc1nc(N2CCOCC2)c(C#N)c2c1CCC2` it is 60.8% (inactive); for `COc1ccccc1CNCc1cccs1` it is -8.7% (inactive). Regarding `C=C(C)C(=O)Nc1cccc(C2=NOC3(C2)C[C@H](C(N)=O)N(C(=O)C(c2ccccc2)c2ccccc2)C3)c1` (some centres undefined), the Potency was 11.2 µM (active). As to `O=C1/C(=C/c2coc3ccc(O)cc3c2=O)SC(=S)N1c1ccccc1`, the “activity change, negative = inhibition” value was -24% (inactive). Still for that read-out and setting: the figure for `CC(=O)Nc1ccc(N2C(=O)CC(Sc3nccc(C)n3)C2=O)cc1` (centres undefined) is -13.9% (inactive); for `COc1ccc(CCN2C(=O)N(c3cccc(OC)c3)C(=O)C2CC(=O)Nc2ccccc2)cc1` (centres undefined) it is -21.2% (inactive). Turning to `Cc1ccc(/C=N\n2c(-c3ccccc3)n[nH]c2=S)s1`, the Potency was 50.1 µM (active). As for `Cc1c(Cl)c([N+](=O)[O-])nn1Cc1ccc(C(=O)N/N=C\c2cc(Cl)ccc2O)o1`, the activity change, negative = inhibition is -25.2% [at 57.1 µM] (inactive). `COc1ccccc1NC(=S)N1CCN(C(c2ccccc2)c2ccccc2)CC1`: the “activity change, negative = inhibition” value is -21.7% (inactive). Same read-out and setting: then `CC[C@@H](C)[C@@H](C(=O)N1CCN(C(=O)OC(C)(C)C)CC1)n1cc(CCC(=O)O)nn1`, with -14.1% (inactive); and `CN(C(=O)CCN1C(=O)/C(=C/c2ccccc2F)SC1=S)C1CCS(=O)(=O)C1` (centres undefined), with -19.3% (inactive). With `CCN1/C(=C\c2ccc3ccccc3[n+]2CC)Sc2cc(C)ccc21`, the Potency was 20 µM (active).

Regarding `CC1=NNC(=O)C1CCC(=O)N/N=C(\C)c1ccc(Cl)cc1` (centres undefined), the “activity change, negative = inhibition” value is -9.51% (inactive). As to `Cc1cc(C)cc(NC(=O)CCN2C(=O)c3ccccc3C2=O)c1`, the “activity change, negative = inhibition” value is -14.1% (inactive). With `C=CCN(C(=O)c1cc(C)cc(C)c1)C1(C(=O)Nc2ccccc2)CCN(C(C)C)CC1`, the “activity change, negative = inhibition” value is -22.4% (inactive). Take `CCOc1ccc(C2C(=O)N(C3CCCCC3)CC(=O)N2CCC2=CCCCC2)cc1OC` (centres undefined): the “activity change, negative = inhibition” value is -12.8% (inactive).

As to `COC(=O)c1ccc(-c2nc3cc(NC(C)=O)ccc3o2)cc1`, the “activity change, negative = inhibition” value is -2.29% (inactive). Still for that read-out and setting: then `Cc1ccc(C)c(NC(=S)NCC(c2cccnc2)N2CCOCC2)c1` (centres undefined), with -11.5% (inactive).

With `CCOC(=O)C[C@H]1c2ccc(C(F)(F)F)cc2S(=O)(=O)N1c1ccccc1`, the “activity change, negative = inhibition” value is -14.3% (inactive).

As to `S=c1[nH]nc(-c2ccncc2)n1/N=C/c1ccccc1Cl`, the Potency is 3.16 µM (active).

Consider `CCn1c(C(C)NC(=O)c2ccc(C)cc2)n[nH]c1=S` (centres undefined), for which the Potency is 6.31 µM (active). For `COc1ccc(-c2cn3c(n2)sc2cc(C(=O)Nc4ccccc4F)ccc23)cc1`, the “activity change, negative = inhibition” value was -9.21% (inactive). For the compound `COc1ccc(NC(=O)N2CCC(Cc3ccccc3)CC2)cc1`, the “activity change, negative = inhibition” value is -2.41% (inactive). The same measure, in the same setting: then `O=c1[nH]c2cc(Br)ccc2n2cccc12`, with 0.336% (inactive). Still for that read-out and setting: then `CCc1cc2c(cc3c(=O)n(CC(=O)NCc4cccc(Cl)c4)nc(CC)n32)s1`, with -15.3% (inactive). For the compound `Cc1ccc2nc(COc3ccc(NC(=O)COc4ccccc4F)cc3)cc(=O)n2c1`, the “activity change, negative = inhibition” value was -2.6% (inactive). For `CCn1c(C)c(C)c2cc(C(=O)N3CCN(c4cccc(C)c4C)CC3)ccc21`, the Potency is 31.6 µM (active).

(Values after PubChem BioAssay AID504339 (National Center for Advancing Translational Sciences (NCATS), 2011).)
